Source: PubChem BioAssay (NCI)
The panel holds about 83,000 compounds, 20% with a hit somewhere; the sample as a whole holds those more often.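 In brief: 96-well plates, 48 h treatment, single concentration, percent growth endpoint.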 Values without a mark were called inactive. Active and inactive are the calls of the source. The calls were made as follows: active = growth percent below 10; inactive = the rest.

test system: CCRF-CEM leukemia; assay: NCI-60 one-dose screen, 48 h (100 = growth as untreated, 0 = no growth, -100 = all killed); conditions: 10 µM unless noted

Going from `Nc1ccc(F)c(Cl)c1F` to `Cc1ccc2nc(N)nnc2c1`, the growth rises from 99.4% to 102%.

Going from `COc1ccc(Br)c2c1C(=O)CC2` to `CC(c1ccccc1)N1C(=O)CSC1=S` (stereo unspecified), the growth falls from 93.1% to 63.8%.

First: Oc1cccnc1CN1CCCC1
Second: COc1cc(C(=O)N2CCN(c3ccccc3)CC2)c2ccccc2n1
The growth of the first is higher: 101% for the first, 29.3% for the second.

Going from `CC(C)(CC(=O)O)CC(=O)O` to `CC(=O)NC(CCC(=O)c1ccccc1)C(=O)O` (stereo unspecified), the growth falls from 105% to 103%.

Compared with `CN=S(=O)(OCCCCCOS(=O)(=NC)c1ccc(C)cc1)c1ccc(C)cc1` (stereo unspecified), `CCOP(=O)(NC(c1ccccc1)c1ccccc1)OCC` is higher in growth: 39.6% for the first, 103% for the second.

Compared with `NC(CO)(CO)c1ccccc1`, `C=C(OC(C)=O)c1ccccc1` is lower in growth: 90% for the first, 83.5% for the second.

First: CC1CC2C3CCC4=CC(=O)CCC4(C)C3CCC2(C)C1(O)C(=O)CO (stereo unspecified)
Second: CC(C)(C)[Si](C)(C)OCC1OC(n2cnc3c(N)ncnc32)CC1OS(C)(=O)=O (stereo unspecified)
The growth of the first is lower: 90.6% for the first, 101% for the second.

First: CN1CCN(C(=S)S)CC1
Second: NCCCN1CCCC1=O
The growth of the first is lower: 89% for the first, 114% for the second.

Going from `Nc1ncnc(Nc2ccccc2)n1` to `Nc1cc2ccccc2c(O)c1O`, the growth falls from 104% to 19.6%.

Compared with `O=c1cc(C(F)(F)F)[nH]c(=S)[nH]1`, `S=c1nc2[nH]c3ccccc3c2n[nH]1` is lower in growth: 119% for the first, 91.3% for the second.

Going from `CCOC(=O)c1c(C)[nH]c(C)c1C=O` to `CCOC(=O)/C(C#N)=C\c1c[nH]c2ccccc12`, the growth rises from 79.8% to 108%.

Going from `Nc1nc(Cl)cc(Cl)n1` to `Cc1ccc(S(N)(=O)=O)cc1Cl`, the growth falls from 108% to 102%.

Going from `C=C(C)COc1ccc(C(C)(C)C)cc1` to `CCOc1ccc2c(c1)c(C)cc(C)[n+]2CC`, the growth falls from 103% to 71.2%.

Going from `Nc1ccc2c(c1)Cc1cc(N)c(N)cc1-2` to `O=C1C=Cc2ccccc2/C1=C/c1[nH]c(=O)[nH]c1O`, the growth falls from 105% to 24.3%.

Compared with `Clc1ccc(C(SCc2ccccc2)SCc2ccccc2)cc1`, `O=C(OCc1ccccc1)n1nnc2ccccc21` is higher in growth: 83.4% for the first, 111% for the second.

Compared with `O=[N+]([O-])c1ccc(-c2nc(N(CCO)CCO)c3ccccc3n2)o1`, `CCNC(=O)OCCc1c2ccccc2nc2ccccc12` is higher in growth: 21.1% for the first, 73.7% for the second.

Compared with `CCN(C(=O)Nc1ccccc1Cl)c1ccccc1`, `O=[n+]1ccn([O-])c2ccccc21` is lower in growth: 110% for the first, 17.7% for the second.

First: Cc1ccc(C)c(CCO)c1
Second: Cc1c(Cl)cccc1N=C=S
The growth of the first is higher: 119% for the first, 94.6% for the second.

`Nc1ncnc2c1ncn2C1OC(CO)C2OC21` (stereo unspecified) was tested, and the growth was 105%.

With `NC(CSSCC(N)C(=O)O)C(=O)O` (stereo unspecified) the growth was -10.1% (active).

test system: MOLT-4 leukemia; assay: as above; conditions: 10 µM unless noted

First: COc1ccc(Br)c2c1C(=O)CC2
Second: CC(c1ccccc1)N1C(=O)CSC1=S (stereo unspecified)
The growth of the first is higher: 142% for the first, 28.3% for the second.

Going from `Oc1cccnc1CN1CCCC1` to `COc1cc(C(=O)N2CCN(c3ccccc3)CC2)c2ccccc2n1`, the growth falls from 94.2% to 29.9%.

Compared with `CN=S(=O)(OCCCCCOS(=O)(=NC)c1ccc(C)cc1)c1ccc(C)cc1` (stereo unspecified), `CCOP(=O)(NC(c1ccccc1)c1ccccc1)OCC` is higher in growth: 78.6% for the first, 106% for the second.

Compared with `CC1CC2C3CCC4=CC(=O)CCC4(C)C3CCC2(C)C1(O)C(=O)CO` (stereo unspecified), `CC(C)(C)[Si](C)(C)OCC1OC(n2cnc3c(N)ncnc32)CC1OS(C)(=O)=O` (stereo unspecified) is higher in growth: 71.9% for the first, 105% for the second.

First: CN1CCN(C(=S)S)CC1
Second: Cc1ccc(C)c(CCO)c1
The growth of the first is lower: 105% for the first, 113% for the second.

First: Nc1ncnc(Nc2ccccc2)n1
Second: CCNC(=O)OCCc1c2ccccc2nc2ccccc12
The growth of the first is higher: 96.2% for the first, 76.4% for the second.

Compared with `O=c1cc(C(F)(F)F)[nH]c(=S)[nH]1`, `S=c1nc2[nH]c3ccccc3c2n[nH]1` is lower in growth: 105% for the first, 104% for the second.

First: C=C(C)COc1ccc(C(C)(C)C)cc1
Second: CCOc1ccc2c(c1)c(C)cc(C)[n+]2CC
The growth of the first is higher: 111% for the first, 64.6% for the second.

Compared with `Clc1ccc(C(SCc2ccccc2)SCc2ccccc2)cc1`, `O=C(OCc1ccccc1)n1nnc2ccccc21` is higher in growth: 84.9% for the first, 116% for the second.

Going from `O=[N+]([O-])c1ccc(-c2nc(N(CCO)CCO)c3ccccc3n2)o1` to `CCOC(=O)/C(C#N)=C\c1c[nH]c2ccccc12`, the growth rises from 12.5% to 81.6%.

First: Cc1ccc2nc(N)nnc2c1
Second: Cc1ccc(S(N)(=O)=O)cc1Cl
The growth of the first is higher: 100% for the first, 96.6% for the second.

Work on `O=C1C=Cc2ccccc2/C1=C/c1[nH]c(=O)[nH]c1O` yielded a growth of 43%.

`NC(CSSCC(N)C(=O)O)C(=O)O` (stereo unspecified) was tested, and the growth was -9.51% (active).

test system: SR leukemia; assay: as above; conditions: 10 µM unless noted

First: Nc1ccc(F)c(Cl)c1F
Second: Nc1nc(Cl)cc(Cl)n1
The growth of the first is higher: 101% for the first, 93.6% for the second.

Compared with `CC(C)(CC(=O)O)CC(=O)O`, `CC(=O)NC(CCC(=O)c1ccccc1)C(=O)O` (stereo unspecified) is lower in growth: 99.3% for the first, 16.6% for the second.

Compared with `NC(CO)(CO)c1ccccc1`, `C=C(OC(C)=O)c1ccccc1` is lower in growth: 96.7% for the first, 80.7% for the second.

Going from `CCOC(=O)c1c(C)[nH]c(C)c1C=O` to `CCN(C(=O)Nc1ccccc1Cl)c1ccccc1`, the growth falls from 84.4% to 81.4%.

First: Nc1ccc2c(c1)Cc1cc(N)c(N)cc1-2
Second: O=[n+]1ccn([O-])c2ccccc21
The growth of the first is higher: 82.2% for the first, 78.3% for the second.

Compared with `NCCCN1CCCC1=O`, `Nc1ncnc2c1ncn2C1OC(CO)C2OC21` (stereo unspecified) is higher in growth: 88.2% for the first, 112% for the second.

`Cc1c(Cl)cccc1N=C=S` gave a growth of 108%.

For `Nc1cc2ccccc2c(O)c1O`, the growth was 0.498% (active).
